From PubChem BioAssay
TRHR ag: TRH receptor (human) agonism; P34981; TRHR cells, calcium flux fluo-8, FDSS agonist mode; activation, % at 2 µM; 0.18% of 360,000 active; AID 493084; note: 0% is about no effect
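Fluo-8-loaded TRHR cells; 10 s baseline, compound added, kinetic Ca2+ fluorescence read 1/s, agonist mode.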
D1 antag: antagonists of human D1 dopamine receptor. activity change, negative = inhibition, % at 10 µM. 3.2% of 360,000 active. HEK293 TREx D1 cells, calcium flux, dopamine EC80; active compounds read low; in the data active = activity change below about -30%; note: % is set by controls: 0 for no effect and ±100 for the full control effect
Target sequence (P21728 whole entry, looked up): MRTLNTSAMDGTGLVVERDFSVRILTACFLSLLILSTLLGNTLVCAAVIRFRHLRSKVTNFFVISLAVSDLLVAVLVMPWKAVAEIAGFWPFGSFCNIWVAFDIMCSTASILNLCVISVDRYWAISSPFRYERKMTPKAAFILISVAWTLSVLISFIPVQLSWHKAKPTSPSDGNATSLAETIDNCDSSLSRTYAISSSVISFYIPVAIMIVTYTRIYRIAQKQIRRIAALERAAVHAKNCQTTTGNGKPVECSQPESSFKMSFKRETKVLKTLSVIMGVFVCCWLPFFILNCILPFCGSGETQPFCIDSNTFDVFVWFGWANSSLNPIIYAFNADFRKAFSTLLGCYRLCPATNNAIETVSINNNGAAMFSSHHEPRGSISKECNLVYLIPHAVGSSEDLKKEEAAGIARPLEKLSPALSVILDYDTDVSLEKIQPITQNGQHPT
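Using tetracycline-induced force-coupled D1 Hek293 cells and a calcium dye, signals were followed for 180 s after compound, then for 180 s after EC80 dopamine, to detect inhibitors.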
D1 agonist: agonists of human D1 dopamine receptor | HEK293 T-REx D1 cells, calcium flux, agonist mode | activation, % at 2 µM | 1% of 360,000 active; note: 0% is about no effect
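Agonism was scored from calcium flux recorded over 180 s (1 read/s) after pintool compound addition, following a 10-cycle baseline. Cells were inducible force-coupled HEK293 TREx D1, plated overnight at 30 C and loaded with no-wash calcium dye.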
TRHR PAM: allosteric enhancers of human TRH receptor; P34981; TRHR cells, fluo-8 calcium fluorescence, EC20 TRH enhancement; enhancement, % at 2 µM; 0.66% of 360,000 active; AID 493056; in the data active = enhancement above about 30%; note: 0% is about no effect
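Enhancer read-out: after compound pinning and an initial kinetic agonist-mode read, an EC20 of TRH (10 nM final) was injected and fluo-8 calcium signal (Ex 480/Em 530) followed at 1 s/cycle for 100 cycles in TRHR-expressing cells.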
D1 potentiator: enhances dopamine response at the human D1 receptor; potentiation, % at 10 µM; HEK293 TREx D1 cells, calcium flux, dopamine EC20 potentiation; 0.036% of 360,000 active; in the data active = potentiation above about 30%; note: 0% is about no effect
* hit, by the source's call; ! = not active in a repeat. Sampled rows, rich in hits. Any-hit rate of the full collection: about 4.7%. Cut-off read from the data, not from the text of the source, unless noted: active = activation above about 30%; inactive = the rest.

`CC(OC(=O)c1ncc(Cl)c(Cl)c1Cl)C(=O)NC1CCCCC1C` (stereo not drawn) gave TRHR ag -0.4, D1 antag -32.1*, D1 agonist 2.1, TRHR PAM -0.8 and D1 potentiator 0.0.
COc1ccc(C(=O)NCc2nnc(SCC(=O)NCc3ccco3)o2)cc1OC was read as TRHR ag 0.7, D1 antag -41.1*, D1 agonist 1.7, TRHR PAM -1.5 and D1 potentiator -1.3.
`CCOC(=O)CNC(=O)COc1ccc(Cl)cc1Br` gave TRHR ag -0.8, D1 antag 5.4, D1 agonist 0.4, TRHR PAM -0.7 and D1 potentiator 2.2.
`CC[N+](CC)(CC)CC(=O)Nc1ccc(SC(F)F)cc1` gave TRHR ag -1.3, D1 antag 9.2, D1 agonist 0.4, TRHR PAM 0.1 and D1 potentiator 0.2.
Cc1ccc(C(=O)N/N=C/C=C/c2ccccc2)cc1 was read as TRHR ag 1.0, D1 antag -35.6*, D1 agonist 7.6, TRHR PAM -2.2 and D1 potentiator -0.7.
For COC(=O)c1sccc1S(=O)(=O)N(CC(=O)NCc1ccccc1)c1ccc(C)c(C)c1 the results were TRHR ag -0.4, D1 antag -5.8, D1 agonist 0.7, TRHR PAM -4.8 and D1 potentiator -5.7.
Screening CCOc1ccccc1CNS(=O)(=O)c1ccc2c(c1)C(C)(C)C(=O)N2C returned TRHR ag -0.5, D1 antag -34.6*!, D1 agonist 2.6, TRHR PAM 1.3 and D1 potentiator 0.1.
For O=C(CNC(=O)c1ccccc1)NCCc1ccc(O)c(O)c1 the results were TRHR ag -0.3, D1 antag -38.8*, D1 agonist 4.1, TRHR PAM -1.5 and D1 potentiator -5.1.
Cc1ccc(C)n1C1CCS(=O)(=O)C1 (stereo not drawn) was read as TRHR ag 0.1, D1 antag 2.8, D1 agonist 1.2, TRHR PAM -2.4 and D1 potentiator -1.0.
Cc1cc(C)c2c(CC(=O)Nc3c(C(=O)c4ccc(F)cc4)oc4ccccc34)coc2c1 was read as TRHR ag 0.7, D1 antag -2.2, D1 agonist 3.7, TRHR PAM 29.6 and D1 potentiator 1.9.
O=C(c1noc2c1CCCCC2)N1CCN(c2cccc(C(F)(F)F)c2)CC1 was read as TRHR ag 1.7, D1 antag -2.8, D1 agonist 13.1, TRHR PAM -3.9 and D1 potentiator -3.0.
For CCOC(=O)c1ccc(NC(=O)c2ccc3c(c2)CCN3S(=O)(=O)c2ccc(Cl)cc2)cc1 the results were TRHR ag 3.0, D1 antag -12.9, D1 agonist 6.5, TRHR PAM 3.8 and D1 potentiator -2.0.
COc1ccccc1OCCNC(=O)C1CCCCC1 was read as TRHR ag 1.2, D1 antag 4.1, D1 agonist 34.2*, TRHR PAM -6.2 and D1 potentiator -2.9.
For COc1ccc(/C=N/NC(=O)CCn2cnc3ccccc32)cc1 the results were TRHR ag -1.1, D1 antag -51.2*, D1 agonist 4.3, TRHR PAM -3.1 and D1 potentiator -4.4.
`O=C(CCC(=O)Nc1ccccc1)N/N=C/c1ccncc1` gave TRHR ag -0.9, D1 antag -6.0, D1 agonist 5.2, TRHR PAM 13.7 and D1 potentiator -3.6.
Screening COc1ccc(C(=O)CSc2nnc(-c3cc(C)on3)o2)cc1 returned TRHR ag -0.2, D1 antag -10.6, D1 agonist 3.1, TRHR PAM -1.8 and D1 potentiator -1.2.
For COc1ccc(N=C2NC(=O)C(CC(=O)NCCc3ccc(OC)c(OC)c3)S2)cc1 (stereo not drawn) the results were TRHR ag 0.0, D1 antag -38.1*, D1 agonist 3.6, TRHR PAM 2.4 and D1 potentiator -0.2.
COCCNc1nc(-c2cc(C)n(CCc3ccc(OC)cc3)c2C)cs1 was read as TRHR ag 1.3, D1 antag -6.7, D1 agonist 1.0, TRHR PAM -3.8 and D1 potentiator -2.7.
O=C(NCC(c1cccnc1)N1CCN(c2ccccc2F)CC1)c1ccccc1 (stereo not drawn) was read as TRHR ag -0.2, D1 antag -31.8*, D1 agonist 0.7, TRHR PAM -13.5 and D1 potentiator -7.2.
O=C(Nc1ccc(Cl)c(Cl)c1)c1cccc(S(=O)(=O)NCc2cccnc2)c1 was read as TRHR ag 0.0, D1 antag -30.8*, D1 agonist 9.1, TRHR PAM -4.8 and D1 potentiator -4.1.
`CCOc1ccc(NC(=O)CC2C(=O)N(c3ccccc3)C(=O)N2Cc2ccc3c(c2)OCO3)cc1` (stereo not drawn) gave TRHR ag -0.7, D1 antag -50.9*, D1 agonist 0.2, TRHR PAM -1.4 and D1 potentiator 1.1.
COc1ccc(N(C)C(=O)c2cc3c(s2)-c2ccccc2OC3)c(OC)c1 was read as TRHR ag -0.6, D1 antag -40.1*, D1 agonist 2.4, TRHR PAM -3.0 and D1 potentiator -8.9.
Screening COc1ccc(CC(CC(=O)O)C(=O)Nc2ccc(Cl)c(Cl)c2)cc1 (stereo not drawn) returned TRHR ag 0.3, D1 antag -30.6*, D1 agonist -1.5, TRHR PAM 0.1 and D1 potentiator 14.0.
CCN1CCc2c(sc(-n3cccc3)c2C(C)NC(=O)Nc2ccc(Br)cc2)C1 (stereo not drawn) was read as TRHR ag 4.1, D1 antag 9.5, D1 agonist 10.7, TRHR PAM 7.8 and D1 potentiator -1.6.
Screening O=C(CCC(=O)N1CCN(c2ccccc2F)CC1)N1CCN(c2ccc(F)cc2)CC1 returned TRHR ag -0.3, D1 antag -13.6, D1 agonist 3.8, TRHR PAM 0.9 and D1 potentiator -1.1.
COC(=O)C1=NN(c2ccc(Cl)cc2)C2C(=O)N(c3ccccc3OC)C(=O)C12 (stereo not drawn) was read as TRHR ag 0.3, D1 antag 2.6, D1 agonist 0.7, TRHR PAM 1.0 and D1 potentiator -3.0.
CCCN(CCC)S(=O)(=O)c1ccc(C(=O)N2CCn3c4c(c5cc(C)ccc53)CCCC42)cc1 (stereo not drawn) was read as TRHR ag 1.0, D1 antag 2.3, D1 agonist -0.4, TRHR PAM 1.3 and D1 potentiator -3.0.
For Cn1c2ccccc2c(=O)c2c(=O)n(C3CCCCCC3)c(C3CCCCC3)nc21 the results were TRHR ag 28.9, D1 antag -27.4, D1 agonist 121.0*, TRHR PAM -7.0 and D1 potentiator 5.3.
COC(=O)c1[nH]c2cccc(OC)c2c1NC(=O)CCN1CCN(c2ccccc2F)CC1 was read as TRHR ag -0.4, D1 antag -56.7*, D1 agonist 4.2, TRHR PAM -0.5 and D1 potentiator -8.9.
